Among all 410,000 compounds or so, about 7,200 (1.8%) were called active. Another 7% or so got no clear call; they are omitted. The rule behind the calls is not given here. The sample as a whole holds a higher share of actives than the screen did.

For this test, the target named is TAR DNA-binding protein 43 (Homo sapiens) (UniProt Q13148). Kind of test: qHTS of TDP-43 Inhibitors. In kind it is functional.
TAR DNA-binding protein 43 (Homo sapiens), sequence (Q13148 whole entry): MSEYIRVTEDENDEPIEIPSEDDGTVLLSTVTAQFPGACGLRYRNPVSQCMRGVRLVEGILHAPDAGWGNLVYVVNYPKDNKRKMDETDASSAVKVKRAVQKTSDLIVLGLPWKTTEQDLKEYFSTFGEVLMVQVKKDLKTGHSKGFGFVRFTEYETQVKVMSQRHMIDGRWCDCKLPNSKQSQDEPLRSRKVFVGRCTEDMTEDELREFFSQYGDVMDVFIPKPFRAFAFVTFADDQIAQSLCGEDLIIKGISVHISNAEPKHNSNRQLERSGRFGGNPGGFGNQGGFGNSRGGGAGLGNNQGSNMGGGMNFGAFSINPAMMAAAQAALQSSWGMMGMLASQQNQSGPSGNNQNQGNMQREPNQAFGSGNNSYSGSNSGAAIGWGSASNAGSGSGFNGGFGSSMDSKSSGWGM
Turning to `O=C(O)Cc1ccccc1Nc1c(Cl)cccc1Cl`, the Potency was 15.8 µM (active).

Take `O=C(Nc1cccc(F)c1)c1ccc2c(c1)OCCO2`: the Potency result is “inactive”. In the case of `COc1ccc(OCC(O)COc2ccc(C(=O)O)cc2)cc1` (configuration not stated), the Potency was 100 µM (active). `COc1ccc2[nH]c3c(C)c4ccncc4c(C)c3c2c1`: the Potency entry is “inactive”. Consider `Clc1ccc(-c2nnc(COc3ncnc4ccccc34)o2)cc1`, for which the Potency entry is “inactive”. On to `CCOc1cc(N2CCOCC2)c(OCC)cc1NC(=O)Cn1[nH]c(=O)c2ccccc2c1=O`, for which the Potency was 79.4 µM (active). Under `Cc1ccc(N(Cc2ccccc2)C(=O)c2cc(S(=O)(=O)N3CCOCC3)ccc2Cl)cc1` stands “inactive”; under `O=C(N/N=C/c1ccc(O)c2ncccc12)c1cccc(Br)c1`, “inactive”.

Take `Cc1ccc(-c2cc(C(=O)N3N=C(C(F)F)CC3(O)C(F)F)c3ccccc3n2)cc1C` (configuration not stated): the Potency entry is “inactive”.

On to `CN(C(=O)COC(=O)c1cccnc1Nc1cccc(C(F)(F)F)c1)C1CCS(=O)(=O)C1` (configuration not stated), for which the Potency entry is “inactive”.

In the case of `O=C(Nc1ccccc1)c1ccccc1NS(=O)(=O)c1ccc(Cl)s1`, the Potency entry was “inactive”. The value for `COc1ccc(Cl)cc1NC(=O)C1CCCN(c2cc(C)nc3ncnn23)C1` (configuration not stated) was “inactive”.

These data come from ChEMBL document CHEMBL1201862, “PubChem BioAssay data set” (2004).
